Rows were chosen to be rich in hits. Some 3.4% of all compounds tested hit in one or more screens of this group.
AI-2 QS mod: modulates the Vibrio harveyi AI-2 quorum sensing system; activity change, % at 7.5 µM; 300,000 tested, 0.4% active; Vibrio harveyi JMH597 AI-2 luminescence/OD600 ratio, 9 h; active compounds read low; strain lacks LuxN and CqsS sensors; 0 = neutral-control median; in the data active means activity change below about -75%, passing the limit was not always enough;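 further: luminescence divided by OD600 gain over 9 h not by final OD600 alone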
HSF1 inhib: HSF1 inhibition; NIH3T3-HGL HSE-luciferase, MG132-induced, luminescence 8 h; active compounds read low; activity change, negative = inhibition, % at 7.5 µM (by protocol); 300,000 tested, 0.77% active; AID 2098;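 active means more than half of replicate wells show activity change below -50%, luminescence cut by over half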;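 further: luciferase reports HSF-1 transcriptional activity via heat shock element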
SMARCA2 activ: increases SMARCA2 function in MMTV reporter cells. MG213 cells, MMTV-luciferase reporter, dexamethasone, overnight. activation, % at 9.1 µM. 370,000 tested, 1% active. AID 652017; in the data active means activation above about 7.8%
PG9 binder: binds the HIV-1 gp120 antibody PG9. TR-FRET gp120-PG9 antibody binding. inhibition, % at 6.7 µM. 360,000 tested, 0.43% active. AID 624416; in the data active means inhibition above about 8.5%
HSP90 refold inh: HSP90 refolding inhibition in rabbit reticulocyte lysate. luciferase refolding luminescence, 3 h. 290,000 tested, 0.91% active. inhibition, % at 5.6 µM;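 active means inhibition above the screen-wide mean plus 3 SD, computed separately per campaign, cut at about 16% in these data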;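 further: inhibitors lower the luminescence because luciferase stays unfolded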
FXN GAA850 act: increases GAA850 frataxin promoter reporter activity; HEK293 lucGAA850 FXN promoter luciferase reporter, 24 h; percent of 10 µM SAHA response; activation, % at 6 µM; 360,000 tested, 0.56% active; AID 540364;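 active means activation above the average of all compounds screened plus 3 SD, cutoff fixed separately per campaign, cut at about 7.5% in these data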
SMARCA2 act conf: confirmation of SMARCA2 (BRM) function activators. shares compounds with SMARCA2 activ. MG213 cells, MMTV-luciferase with dexamethasone, luminescence, overnight; MG213 cells expressing E1A, Rb sequestered; DMSO wells 0%, reference activator 100%. activation, % at 9.1 µM. 3,500 tested, 30% active;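 active means activation above its plate's cutoff, the mean activation of tested wells plus 3 SD, cut at about 7.9% in these data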
GAL4-VP16 Luc: activates GAL4-VP16 luciferase, flagging SMARCA2 activator hits | shares compounds with SMARCA2 activ | HEK293 GAL4-VP16 pG5luc reporter, luciferase luminescence; scaled: DMSO wells 0%, SAHA wells 100% | activation, % at 9.1 µM | 3,500 tested, 41% active | AID 686939;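 active means activation above the solvent-only control well mean plus 3 SD, averaged across control plates, cut at about 5.2% in these data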
Hits are given with their value; - = inactive; ? = inconclusive; . = no result shown; ! = repeats disagree.

SMILES	AI-2 QS mod	HSF1 inhib	SMARCA2 activ	PG9 binder	HSP90 refold inh	FXN GAA850 act	SMARCA2 act conf	GAL4-VP16 Luc
COc1ccc(CNS(=O)(=O)CC2NCc3cc(OC)ccc32)cc1 (configuration not stated)	.	.	10.0	.	.	.	-	-
CC(=O)Nc1ccc2nc(NC(=O)c3cccnc3)sc2c1	-	-	11	-	-	-	10	-
C[C@H]1CN([C@@H](C)CO)C(=O)CCCn2cc(nn2)CO[C@@H]1CN(C)S(=O)(=O)c1cn(C)cn1	.	.	-	-	.	.	.	.
C[C@@H]1COc2cc(NCCCN3CCOCC3)ccc2S(=O)(=O)N1	.	.	-	-	.	.	.	.
O=C(CSc1nnc2ccccn12)Nc1ncc(Cl)cc1Cl	-	-	9.5	-	-	-	8.4	-
O=C(COc1ccc2c(-c3ccccc3)cc(=O)oc2c1)N1C[C@H]2C[C@@H](C1)c1cccc(=O)n1C2	.	.	-	-	.	-	.	.
C=CC(=O)NC1CCCCN(C)C1=O (configuration not stated)	.	.	-	-	.	.	.	.
CC(Oc1ccc(Cl)cc1Cl)C(=O)NC1CCSC1=O (configuration not stated)	-	-	8.3	-	-	-	-	-
COC(=O)[C@]12C[C@H](CC(=O)NCCC(C)C)C(=O)N(Cc3ccc4c(c3)OCO4)C1=C[C@H](C(C)(C)C)O[C@@H]2C	.	.	-	-	.	.	.	.
COc1ccc(S(=O)(=O)N2CCc3cc(OC)c(OC)cc3C2)cc1	-	-	-	-	-	-	.	.
O=C1NC(=O)C2C3OC(C(Br)C3Br)C12 (configuration not stated)	.	.	-	-	.	-	.	.
COc1ccc(C(=O)Nc2ccnn2C2CCN(C(=O)c3cnsn3)CC2)cc1	-	-	8.9	-	-	-	-	-
COc1ccc(CCNC(=O)C(=O)N/N=C/c2cccs2)cc1OC	-	-	14	-	-	-	-	-
CCSc1nnc(NC(=O)c2cccnc2)s1	-	-	-	-	-	-	.	.
COc1cccc(CNC(=O)[C@H]2CCCN2C(=O)[C@H]2CCCN2C(=O)c2c(F)cccc2F)c1	.	.	-	-	.	.	.	.
Cc1ccc(-c2cccc(NC(=O)C3C4C=CC(C4)C3C(=O)O)c2)o1 (configuration not stated)	-	-	9.4	-	-	-	-	-
COc1ccc(NC(=O)c2nc(S(=O)(=O)Cc3cccc(C)c3)ncc2Cl)c(OC)c1	-	-	-	-	-	-	.	.
CC(=O)CC1OC(=O)C(Br)=C1NCc1ccccc1 (configuration not stated)	-	-	12.8	-	-	-	-	-
S=c1nccc(-c2ccc(Cl)cc2)[nH]1	-	-	8.1	-	-	-	-	-
C=C1C(=O)[C@]23C[C@H]1CCC2[C@@]1(C)C(C[C@@H]3O)[C@](C)(C(=O)O)C[C@H](O)[C@@H]1O (some centres not stated)	.	.	-	-	.	.	.	.
Cc1cc(C)cc(NC(=O)Cc2ccc(-n3cccc3)cc2)c1	-	-	-	-	-	-	.	.
c1ccc2c(c1)COc1c3ncccc3nn1-2	.	.	13.1	-	.	-	8.2	8.4
CCCCCN1CCCCC(NC(=O)Cc2ccccc2)C1=O (configuration not stated)	.	.	-	.	.	.	.	.
CC(C)(C)c1ccc2c(c1)OC(C(=O)N/N=C\c1ccncc1)CO2 (configuration not stated)	-	-	-	-	-	-	.	.
COc1ccc(C(C(=O)N(C)C2CCCC2)N(Cc2ccc(F)cc2)C(=O)c2ccc3ccccc3c2)cc1OC (configuration not stated)	.	.	-	.	.	.	.	.
SMILES	AI-2 QS mod	HSF1 inhib	SMARCA2 activ	PG9 binder	HSP90 refold inh	FXN GAA850 act	SMARCA2 act conf	GAL4-VP16 Luc
Cc1ccc(NC(=O)Nc2cnccn2)cc1	-	-	10.0	-	-	-	-	-
COCCCNC(=O)C[C@H]1C[C@@]2(C(=O)OC)C(=C[C@H](COCc3ccccc3)O[C@@H]2C)N(Cc2ccc3c(c2)OCO3)C1=O	.	.	-	-	.	.	.	.
Cc1nc2nc(C)c(C)nc2nc1C	.	.	-	-	.	-	.	.
Cc1ccc(C(C#N)=Cc2ccc3c(c2)OCO3)cc1	.	.	14	-	.	-	-	11
O=C(NC1CCCCCCC1)c1ccc(F)cc1	-	-	11.6	-	-	-	12.2	7.5
COc1ccc(OCCCC(=O)OCC(=O)c2ccc3c(c2)NC(=O)CO3)cc1	-	-	-	-	.	-	.	.
COc1ccc(Cc2nnc(NC(=O)c3ccccc3[N+](=O)[O-])s2)cc1	-	-	8.4	-	-	-	-	-
O=C(OCc1c(-c2ccccc2)ncc2ccccc12)N1CCOCC1	.	.	9.6	-	.	-	-	-
NC(=S)N/N=C/c1coc2c(ccc3ccccc32)c1=O	-	-	13	-	-	-	-	-
COC(=O)c1cc2c(c3c4cc(OC)ccc4n(S(=O)(=O)c4ccc(OC)cc4)c13)C(=O)N(Cc1ccco1)C2	.	.	-	-	.	.	.	.
O=C(CSc1nnc(-c2ccccc2F)n1C1CCCCC1)N1CCCC1	-	-	-	-	-	-	.	.
C=C1C(=O)OC2C1CCC(C)C1C=CC(=O)C12C (configuration not stated)	.	.	21	-	.	-	21	-
COc1ccc(C(=O)c2coc3ccc(O)c(CN4CCOCC4)c23)cc1	-	-	-	-	-	-	.	.
CC(C)Nc1ncnc2c1ncn2[C@H]1CN(Cc2ccco2)C[C@@H](CO)O1	.	.	-	-	.	-	.	.
Cc1nnc(Sc2cc(NCCCO)c([N+](=O)[O-])c3nonc23)s1	-	?	10	-	-	-	-	-
CN(C)S(=O)(=O)c1ccc2nc(NC(=O)c3cccnc3)sc2c1	-	-	-	-	-	-	.	.
COC(=O)C1=C(C(=O)OC)[C@]2([C@H]3CC=CCN[C@@H](Cc4ccccc4)C(=O)N3Cc3ccccc3)C=C[C@H]1O2	.	.	-	-	.	-	.	.
COc1ccc(OCCC(=O)OCC(=O)NCc2ccccc2)cc1	-	-	9.8	-	-	-	-	-
Clc1ccccc1OCc1nc(-c2ccccn2)no1	-	-	12	-	-	-	15	8.7
CCCN(CC1CC1)C(=O)CN1C(=O)C2CCCCN2C(=O)c2ccccc21 (configuration not stated)	.	.	-	.	.	.	.	.
COc1ccccc1C/C(N)=N/OC(=O)c1ccc(C)c([N+](=O)[O-])c1	-	-	-	-	-	-	.	.

Assay outcomes: PubChem, several laboratories
